Source: PubChem BioAssay (NCI)
The panel holds about 83,000 compounds, 20% with a hit somewhere; the sample as a whole holds those more often.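 96-well plates, one dose, 48 hours. Percent growth reported; active if below 10.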 Values without a mark were called inactive. Activity calls are given as the source filed them.

Assays:
Test in all cases: NCI-60 one-dose screen, 48 h (100 = growth as untreated, 0 = no growth, -100 = all killed)
BT-549 breast = conditions: 10 µM unless noted
MDA-MB-435 melanoma = conditions: 10 µM unless noted
SW-620 colon = conditions: 10 µM unless noted
MCF7 breast = conditions: 10 µM
HCT-116 colon = conditions: 10 µM unless noted
HCC-2998 colon = conditions: 10 µM unless noted
KM12 colon = conditions: 10 µM unless noted

Row | Compound | growth (BT-549 breast) [%] | growth (MDA-MB-435 melanoma) | growth (SW-620 colon) | growth (MCF7 breast) | growth (HCT-116 colon) | growth (HCC-2998 colon) | growth (KM12 colon)
1 | Cc1ccc(Nc2nc(N)c3ccccc3n2)cc1Cl | 85.8 | 92.1% | 67.7% | 68.7% | 28.8% | 51.6% | 56%
2 | Cc1nn(-c2nc3ccccc3[nH]2)c2c1C(c1ccc(OCC(N)=O)cc1)CC(=O)N2 (centres undefined) | 105 | 98.8% | 88.7% | 96% | 101% | 122% | 109%
3 | COc1ccc(-n2c(C(O)c3ccccc3)nn(CN3CCOCC3)c2=S)cc1 (centres undefined) | 108 | 106% | 87% | 105% | 105% | 106% | 99.8%
4 | O=C(c1nc2ccccc2[nH]1)C1C(c2ccc(F)cc2)C2CC3CCCCC3N2[C@@]12C(=O)Nc1ccc(Cl)cc12 (some centres undefined) | 77.4 | 42.4% | 41% | 21.4% | 28% | 43% | 43.9%
5 | CCOC(=O)c1c(Cl)c2c(n1Cc1ccccc1)-c1oncc1CCC2 | 87.6 | -12.9% (active) | 39.5% | 37.5% | 50.3% | 61.8% | 53.1%
6 | O=C1C(Cl)=C(NCc2ccco2)C(=O)c2ccccc21 | 103 | -38.4% (active) | 99.7% | 22% | 80.5% | 97.9% | 62.6%
7 | CC(C)c1ccc(S(=O)(=O)NC(=O)NC2CCCC2)cc1 | 100 | 100% | 97.9% | 93.2% | 97.5% | 108% | 103%
8 | Cc1sc2ncnc(Sc3nc4ccccc4[nH]3)c2c1C | 47.2 | -92.9% (active) | -78.2% (active) | -70.2% (active) | -71.2% (active) | -91.4% (active) | -90.1% (active)
9 | CCOC(=O)C1(C(=O)OCC)N=C(c2ccccc2)C=C1c1ccccc1 | 97.9 | 103% | 93.3% | 79.5% | 78.4% | 105% | 93.6%
10 | Cc1nc(Nc2cn[nH]c2C(=O)Nc2ccc(CN3CCN(C)CC3)cc2)c2ccsc2n1 | 88.5 | 87.1% | 114% | 59.9% | 52.4% | 95.3% | 27.4%
11 | OC(c1ccccc1)c1nnc(SCc2ccccc2)n1Cc1ccccc1 (centres undefined) | 88.4 | 97.8% | 105% | 92.9% | 92.2% | 111% | 108%
12 | CCN1C(=O)N(CC)C2Nn3c(s/c(=C\c4ccccc4F)c3=O)=NC21 (centres undefined) | 44.3 | -19.9% (active) | 38.4% | 33.1% | 17.5% | 36.1% | 28.5%
13 | CCCN1C(=O)N(CCC)C2C1NN=c1s/c(=C3\C(=O)N(C(C)C)c4ccccc43)c(=O)n12 (centres undefined) | 47.7 | -7.13% (active) | 35.9% | 15.4% | 20% | 65.3% | 26.9%
14 | C=C[C@@H]1CCC/C=C/[C@@H]2C[C@H](O)C[C@H]2[C@H](O)/C=C/C(=O)O1 | 40.6 | 12.9% | -15.9% (active) | -14.8% (active) | -0.456% (active) | -23.3% (active) | -36.3% (active)
15 | Cc1ccc(F)cc1NC(=O)c1cc(Cl)ccc1Nc1ccccc1 | 86.2 | 59.5% | 57.5% | 29.7% | 30.9% | 28.2% | 37.1%
16 | O=C(Nc1ccc(-c2nc3cc4ccccc4cc3[nH]2)cc1)c1cccc(Br)c1 | 47.9 | 30% | 26.9% | 27.5% | 64.6% | 33.1% | 39.8%
17 | CCOc1ccccc1CN1CCc2nc3cc(C(C)(C)C)[nH]n3c(=O)c2C1 | 106 | 104% | 105% | 98% | 102% | 98.7% | 98.2%
